Test results: PubChem BioAssay (NCI)
The panel holds about 79,000 compounds, 15% with a hit somewhere; the sample as a whole holds those more often. Calls of active or inactive are those of the source. No stated cut-off is given here; in the data, active means growth inhibition above about 70%; inactive means the rest.

Key:
[1] = NCI Yeast Anticancer Drug Screen. Data for the rad52 strain (AID 147);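 further: 0% = growth of vehicle-treated control cultures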; conditions: S. cerevisiae rad52 mutant growth inhibition, active compounds read high
Procedure, shortened: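 Here a repair-compromised yeast strain receives each compound; its growth is then quantified and normalised to vehicle-only controls.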

[2] = NCI Yeast Anticancer Drug Screen. Data for the wt1 strain (AID 149);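 further: 0% = growth of vehicle-treated wt1 cultures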; conditions: S. cerevisiae wt1 strain (SPY 50644) growth inhibition, active compounds read high
Procedure, shortened: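 Using yeast strain wt1, compound-induced growth inhibition was determined against vehicle-treated cultures.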

[3] = NCI Yeast Anticancer Drug Screen. Data for the rad50EPP+ strain (AID 151);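 further: 0% = growth of vehicle-treated control cultures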; conditions: S. cerevisiae rad50 mutant strain, active compounds read high
Procedure, shortened: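 Read-out is yeast growth inhibition relative to vehicle; cells used were the rad50EPP+ strain.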

[4] = NCI Yeast Anticancer Drug Screen. Data for the mgt1 strain (AID 153); conditions: S. cerevisiae mgt1 mutant growth inhibition, active compounds read high
Procedure, shortened: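 Measured: inhibition of mgt1 yeast growth by compound, normalized to vehicle-treated cultures.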

[5] = NCI Yeast Anticancer Drug Screen. Data for the rad50 strain (AID 155);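 further: 0% = growth of vehicle-only cultures of the same strain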; conditions: S. cerevisiae rad50 strain growth inhibition, active compounds read high
Procedure, shortened: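 Relative growth inhibition (compound vs vehicle) was measured in yeast with a defined repair-gene alteration.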

[6] = NCI Yeast Anticancer Drug Screen. Data for the rad14 strain (AID 159);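 further: 0% = growth of vehicle-treated control cultures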; conditions: S. cerevisiae rad14 strain growth inhibition, active compounds read high
Procedure, shortened: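 Screen for anticancer potential: a yeast strain altered in DNA damage repair is grown with compound, and reduced growth is quantified against vehicle controls.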

[7] = NCI Yeast Anticancer Drug Screen. Data for the sgs1 mgt1 strain (AID 161);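 further: 0% = growth of cultures given vehicle only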; conditions: S. cerevisiae sgs1 mgt1 strain, active compounds read high
Procedure, shortened: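 This yeast growth screen uses a strain with defined DNA-repair lesions; compound-treated growth is compared with vehicle-treated growth.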

[8] = NCI Yeast Anticancer Drug Screen. Data for the CLN2oe strain (AID 163);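 further: 0% = growth of vehicle-only control cultures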; conditions: S. cerevisiae CLN2oe strain, active compounds read high
Procedure, shortened: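 Whole-cell yeast growth assay. A strain engineered for altered cell-cycle control received compound, and inhibition relative to vehicle-treated cultures was recorded.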

[9] = NCI Yeast Anticancer Drug Screen. Data for the cln2 rad14 strain (AID 165);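 further: 0% = growth equal to vehicle treated cultures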; conditions: S. cerevisiae cln2 rad14 strain, active compounds read high
Procedure, shortened: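 Yeast strain cln2 rad14, bearing defects in cell cycle control and DNA repair, serves as the test system; values reflect growth inhibition compared with vehicle.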

[10] = NCI Yeast Anticancer Drug Screen. Data for the bub3 strain (AID 167); conditions: S. cerevisiae bub3 mutant strain, active compounds read high
Procedure, shortened: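 Screening used yeast with an engineered genetic alteration affecting cell cycle control. Compound-exposed cultures were compared with vehicle cultures, and reduced growth was taken as inhibition.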

[11] = NCI Yeast Anticancer Drug Screen. Data for the wt2 strain (AID 169);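 further: 0% = growth of vehicle-treated yeast cultures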; conditions: S. cerevisiae wt2 strain growth inhibition, active compounds read high
Procedure, shortened: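 Treated yeast vs. vehicle-treated yeast: growth inhibition determined.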

[12] = NCI Yeast Anticancer Drug Screen. Data for the sgs1 strain (AID 173);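 further: 0% = growth of vehicle-only control cultures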; conditions: S. cerevisiae sgs1 mutant, active compounds read high
Procedure, shortened: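 A genetically defined yeast mutant is incubated with the test compound, and its growth is compared to that of the same strain given vehicle.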

[13] = NCI Yeast Anticancer Drug Screen. Data for the mlh1 rad18 strain (AID 175); conditions: S. cerevisiae mlh1 rad18 strain growth inhibition, active compounds read high
Procedure, shortened: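 Steps: expose repair-defective yeast to compound; measure growth; express inhibition against vehicle-treated controls.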

[14] = NCI Yeast Anticancer Drug Screen. Data for the rad18 strain (AID 177); conditions: S. cerevisiae rad18 mutant growth inhibition, active compounds read high
Procedure, shortened: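 Measured value is growth inhibition of a yeast strain bearing a DNA repair alteration, referenced to vehicle-treated cells.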

[15] = NCI Yeast Anticancer Drug Screen. Data for the mec2-1 strain (AID 157); conditions: S. cerevisiae mec2-1 strain, active compounds read high
Procedure, shortened: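 Using mec2-1 yeast: add compound, measure growth, express inhibition versus vehicle-treated cultures.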

[16] = NCI Yeast Anticancer Drug Screen. Data for the mlh1 strain (AID 171);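 further: 0% = growth of vehicle-treated control cultures of the same strain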; conditions: S. cerevisiae mlh1 strain growth inhibition, active compounds read high
Procedure, shortened: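 A yeast strain with a defined genetic lesion serves as the test organism. Cultures receive compound or vehicle, and growth is measured.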

[17] = at 5.0 µM (retest, dose inferred, filed as 0.5)
[18] = at 50.0 µM (retest, dose inferred, filed as 5.0)

Measured: growth inhibition

CCN1CCC(O)(c2ccc(Oc3ccc(C)cc3)cc2)C(C(=O)c2ccc(Oc3ccc(C)cc3)cc2)C1 (configuration not stated)
inactive: [1]; at 1.2 µM -28% | [1]; at 3.7 µM -32% | [2]; at 1.2 µM -44% | [2]; at 3.7 µM -31% | [3]; at 1.2 µM -17% | [3]; at 3.7 µM 15% | [4]; at 1.2 µM -7% | [4]; at 3.7 µM 6% | [5]; at 1.2 µM -21% | [5]; at 3.7 µM -20% | [5]; [17] 18% | [6]; at 1.2 µM -38% | [6]; at 3.7 µM -9% | [7]; [17] 16% | [7]; [18] -2% | [8]; at 1.2 µM 29% | [8]; at 3.7 µM 22% | [9]; [17] 18% | [9]; [18] 10% | [10]; at 1.2 µM 0% | [10]; at 3.7 µM 23% | [10]; [17] 14% | [10]; [18] 15% | [11]; at 1.2 µM -7% | [11]; at 3.7 µM -19% | [12]; at 1.2 µM -18% | [12]; at 3.7 µM -22% | [13]; [17] 21% | [14]; at 1.2 µM -20% | [14]; at 3.7 µM 5%
active: [1]; at 11.0 µM 96% | [1]; at 33.0 µM 95% | [1]; at 100.0 µM 93% | [2]; at 11.0 µM 97% | [2]; at 33.0 µM 96% | [2]; at 100.0 µM 94% | [3]; at 11.0 µM 96% | [3]; at 33.0 µM 94% | [3]; at 100.0 µM 93% | [4]; at 11.0 µM 98% | [4]; at 33.0 µM 96% | [4]; at 100.0 µM 95% | [5]; at 11.0 µM 97% | [5]; at 33.0 µM 95% | [5]; [18] 96% | [5]; at 50.0 µM 85.6% | [5]; at 100.0 µM 94% | [6]; at 11.0 µM 96% | [6]; at 33.0 µM 95% | [6]; at 100.0 µM 92% | [7]; at 50.0 µM 88.8% | [8]; at 11.0 µM 98% | [8]; at 33.0 µM 96% | [8]; at 100.0 µM 91% | [9]; at 50.0 µM 88.2% | [10]; at 11.0 µM 97% | [10]; at 33.0 µM 96% | [10]; at 50.0 µM 89% | [10]; at 100.0 µM 95% | [11]; at 11.0 µM 97% | [11]; at 33.0 µM 96% | [11]; at 100.0 µM 86% | [12]; at 11.0 µM 97% | [12]; at 33.0 µM 96% | [12]; at 100.0 µM 93% | [13]; [18] 95% | [13]; at 50.0 µM 91% | [14]; at 11.0 µM 97% | [14]; at 33.0 µM 96% | [14]; at 100.0 µM 93%

Cc1ccccc1NC(=O)c1c(C)oc2c1C(=O)c1ccccc1C2=O
active: [3]; at 100.0 µM 82% | [4]; at 100.0 µM 93% | [15]; [18] 71% | [15]; at 100.0 µM 92% | [6]; at 100.0 µM 93% | [8]; at 100.0 µM 87% | [10]; [18] 94% | [10]; at 100.0 µM 85% | [11]; at 100.0 µM 87% | [16]; at 100.0 µM 85% | [13]; [18] 76% | [13]; at 50.0 µM 77%
inactive: [1]; at 1.2 µM -7% | [1]; at 3.7 µM -6% | [1]; at 11.0 µM 3% | [1]; at 33.0 µM 17% | [1]; at 100.0 µM 69% | [2]; at 1.2 µM -28% | [2]; at 3.7 µM -23% | [2]; at 11.0 µM -23% | [2]; at 33.0 µM -5% | [2]; at 100.0 µM 60% | [3]; at 1.2 µM -8% | [3]; at 3.7 µM -17% | [3]; at 11.0 µM 7% | [3]; at 33.0 µM 42% | [4]; at 1.2 µM -40% | [4]; at 3.7 µM -35% | [4]; at 11.0 µM -21% | [4]; at 33.0 µM 57% | [15]; at 1.2 µM -28% | [15]; at 3.7 µM -31% | [15]; [17] -10% | [15]; at 11.0 µM -24% | [15]; at 33.0 µM 19% | [15]; at 50.0 µM 50.5% | [6]; at 1.2 µM -45% | [6]; at 3.7 µM -28% | [6]; at 11.0 µM -26% | [6]; at 33.0 µM 12% | [8]; at 1.2 µM -13% | [8]; at 3.7 µM 19% | [8]; at 11.0 µM 9% | [8]; at 33.0 µM 39% | [9]; [17] 1% | [9]; [18] 51% | [9]; at 50.0 µM 53.1% | [10]; at 1.2 µM -57% | [10]; at 3.7 µM -36% | [10]; [17] 17% | [10]; at 11.0 µM -23% | [10]; at 33.0 µM 25% | [10]; at 50.0 µM 69.2% | [11]; at 1.2 µM -6% | [11]; at 3.7 µM -7% | [11]; at 11.0 µM 14% | [11]; at 33.0 µM 30% | [16]; at 1.2 µM -2% | [16]; at 3.7 µM -8% | [16]; at 11.0 µM -12% | [16]; at 33.0 µM -5% | [13]; [17] -2% | [14]; at 1.2 µM -23% | [14]; at 3.7 µM -24% | [14]; at 11.0 µM -17% | [14]; at 33.0 µM -8% | [14]; at 100.0 µM 55%
